Assay results: PubChem BioAssay AID1159580 (chemical genetic matrix, 2015)
About 2,000 (36%) of roughly 5,500 compounds were called active. Roughly 18% stayed inconclusive and do not appear here. No stated cut-off is given here; in the data, active means normalized growth mostly below about 0.91 (no sharp cut-off); inconclusive means no clear call, values can overlap the other calls; inactive means mostly above about 0.92. The list shows a part of the results.

Experiment: chemical genetic growth profiling, strain panel (AID 1159580);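 further: tested at 20 µM; growth read once vehicle control cultures reached saturation at 30 °C; 1 = growth at the plate median or of vehicle wells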
Conditions: growth OD

Measured: normalized growth

FC(F)(F)c1cc(-c2noc(C3CCc4ccccc4O3)n2)cc(C(F)(F)F)c1 (centres undefined)
inactive: S. cerevisiae deletion strains, locus YAL013W, strain DEP1, stronger effect = lower value 0.999 | S. cerevisiae deletion strains, locus YBR229C, strain ROT2, stronger effect = lower value 1.02 | S. cerevisiae deletion strains, locus YCL061C, strain MRC1, stronger effect = lower value 0.988 | S. cerevisiae deletion strains, locus YDL101C, strain DUN1, stronger effect = lower value 0.995 | S. cerevisiae deletion strains, locus YDL134C, strain PPH21, stronger effect = lower value 1.03 | S. cerevisiae deletion strains, locus YDR150W, strain NUM1, stronger effect = lower value 0.942 | S. cerevisiae deletion strains, locus YEL061C, strain CIN8, stronger effect = lower value 1.01 | S. cerevisiae deletion strains, locus YGR078C, strain PAC10, stronger effect = lower value 0.988 | S. cerevisiae deletion strains, locus YGR229C, strain SMI1, stronger effect = lower value 1 | S. cerevisiae deletion strains, locus YHR030C, strain SLT2, stronger effect = lower value 1.05 | S. cerevisiae deletion strains, locus YHR087W, strain rtc3, stronger effect = lower value 0.994 | S. cerevisiae deletion strains, locus YJR043C, strain POL32, stronger effect = lower value 0.998 | S. cerevisiae deletion strains, locus YJR075W, strain HOC1, stronger effect = lower value 0.97 | S. cerevisiae deletion strains, locus YKL190W, strain CNB1, stronger effect = lower value 1.02 | S. cerevisiae deletion strains, locus YLR039C, strain RIC1, stronger effect = lower value 1.04 | S. cerevisiae deletion strains, locus YLR058C, strain SHM2 (second series), stronger effect = lower value 0.995 | S. cerevisiae deletion strains, locus YLR085C, strain ARP6, stronger effect = lower value 0.98 | S. cerevisiae deletion strains, locus YLR262C, strain YPT6, stronger effect = lower value 1.04 | S. cerevisiae deletion strains, locus YML094W, strain GIM5, stronger effect = lower value 0.982 | S. cerevisiae deletion strains, locus YMR219W, strain ESC1, stronger effect = lower value 1 | S. cerevisiae deletion strains, locus YMR263W, strain SAP30, stronger effect = lower value 0.993 | S. cerevisiae deletion strains, locus YNL153C, strain GIM3, stronger effect = lower value 0.998 | S. cerevisiae deletion strains, locus YNL298W, strain CLA4 (second series), stronger effect = lower value 1.01 | S. cerevisiae deletion strains, locus YNL322C, strain KRE1, stronger effect = lower value 0.985 | S. cerevisiae deletion strains, locus YNR030W, strain Alg12, stronger effect = lower value 0.996 | S. cerevisiae deletion strains, locus YPL055C, strain LGE1, stronger effect = lower value 0.96 | S. cerevisiae deletion strains, locus YPL241C, strain CIN2, stronger effect = lower value 0.985 | S. cerevisiae deletion strains, locus YPR135W, strain CTF4, stronger effect = lower value 1.11 | S. cerevisiae strains, strain wild type, stronger effect = lower value 1
